Hit rate of the full screen: of about 96,000 compounds, about 19,000 (20%) were called active. A selection follows. Values without a mark were called inactive.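 Rule for the calls: active = blocking of liver enzyme CYP2C9 beyond about 50% at 5 µM (limit read from the data); inactive = the rest.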

In general, inhibition refers to the change of the read-out against control, counted positive when it falls.

Chain of Cytochrome P450 2C9 (Homo sapiens) (P11712 whole entry, looked up): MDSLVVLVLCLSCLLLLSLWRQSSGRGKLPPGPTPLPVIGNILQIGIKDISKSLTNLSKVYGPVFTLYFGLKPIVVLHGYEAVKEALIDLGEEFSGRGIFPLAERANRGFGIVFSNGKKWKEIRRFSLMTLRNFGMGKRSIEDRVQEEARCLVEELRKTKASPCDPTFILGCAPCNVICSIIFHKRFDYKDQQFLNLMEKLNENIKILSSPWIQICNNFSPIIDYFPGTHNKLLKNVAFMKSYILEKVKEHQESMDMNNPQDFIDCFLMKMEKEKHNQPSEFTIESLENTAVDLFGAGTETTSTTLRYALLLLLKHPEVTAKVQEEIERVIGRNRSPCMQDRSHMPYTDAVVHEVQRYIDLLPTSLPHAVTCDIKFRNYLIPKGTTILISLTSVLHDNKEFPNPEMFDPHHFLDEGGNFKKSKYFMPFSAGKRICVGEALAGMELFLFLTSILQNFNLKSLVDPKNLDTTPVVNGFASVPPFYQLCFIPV

The experiment addresses Cytochrome P450 2C9 (Homo sapiens) (UniProt P11712). The experiment in a line: blockers of cytochrome P450 2C9 activity – biochemical, luminescence, ADME assay, primary screen (AID 777). The conditions noted are these: CYP2C9 Supersomes, luciferin-H conversion, at 5 µM, stronger effect = higher value.
`O=C(CCN1C(=O)c2ccccc2C1=O)Nc1cccc(F)c1`: the inhibition is 28.8%.
On to `CCCCc1nnc(NC(=O)CS(=O)(=O)Cc2ccccc2)s1`, for which the inhibition is 44.7%.
As for `O=C(c1cccc(C(=O)N2CCN(c3ccc(F)cc3)CC2)c1)N1CCN(c2ccc(F)cc2)CC1`, the figure is 84.6% (active).
As for `COc1ccc(C2C3=C(OC(C)=O)c4ccccc4C3=Nc3c2c(=O)n(C)c(=O)n3C)cc1` (stereo not given), the figure is 7.6%; as for `Cc1ccc(OCCCC(=O)N2CCOCC2)c(C)c1`, 4%.
As for `COC(=O)COc1ccc(S(=O)(=O)Nc2ccc(NC(C)=O)cc2)cc1`, the figure is 61.2% (active); as for `Cc1noc(C)c1C(=O)N1CCOCC1`, -7.1%; as for `O=C(c1cccs1)N1CCC(c2nc3ccccc3s2)CC1`, 60.9% (active).
Turning to `CCOC(=O)c1nnn(-c2nonc2-n2cccc2)c1CN1CCC(C(=O)OCC)CC1`, the inhibition is 94.8% (active).
In the case of `CCOc1ccc2[nH]c(=O)c(C(c3nnnn3CCOC)N3CCOCC3)cc2c1` (stereo not given) it was 6.5%; in that of `COc1ccc(CCN=C2SCC(=O)N2C)cc1OC`, 15.5%.
As for `CCC(c1nnnn1Cc1ccco1)N(CCc1ccccc1)Cc1cc2cccc(C)c2[nH]c1=O` (stereo not given), the figure is 29%.
As for `Cc1ccc(S(=O)(=O)N2CCCC2CO)cc1` (stereo not given), the inhibition is -37%.
As for `O=C1CCN(C(=O)Nc2ccccc2)N1`, the figure is -2.1%; as for `CCc1ccccc1NC(=O)CN(C)S(=O)(=O)c1ccc2c(c1)c(=O)n(C)c(=O)n2C`, -17.2%; as for `COc1ccc(-c2noc(CN(C)S(=O)(=O)c3ccc(C)cc3)n2)cc1`, 18.8%.
As for `COc1ccc(CN2CCn3ncc(C(=O)Nc4ccc(Cl)cc4Cl)c3C2=O)cc1`, the figure is 14.3%.
`COc1ccc(CCNC(=O)c2cc(-c3ccc4c(c3)OCO4)on2)cc1OC`: the inhibition is 6.7%.
In the case of `CN=C1SC(C(=O)O)CC(=O)N1C` (stereo not given) it was -6.4%; in that of `COC(=O)Nc1ncc(CN2C(=O)c3ccccc3C2=O)s1`, -12%.
As for `Cc1cccc(Cn2c(SCCO)nc3c2c(=O)n(C)c(=O)n3C)c1`, the figure is 54% (active); as for `Cc1cc(C)c(S(=O)(=O)c2ccccc2)c(OC(=O)c2c(F)cccc2Cl)n1`, 32.9%; as for `CCOC(=O)NC(C(F)(F)F)(C(F)(F)F)P(=O)(c1ccccc1)c1ccccc1`, -2.2%.
In the case of `O=C(CSc1nnc(-c2ccco2)n1CC1CCCO1)c1ccccc1` (stereo not given) it was -3.9%; in that of `COc1ccc(-n2c(SCC(=O)OC(C)C)nnc2-c2ccccn2)cc1`, -13.5%; in that of `Cc1nc(-c2ccc(NC(=O)c3cccs3)cc2)cs1`, 20.2%.
Take `CCCS(=O)(=O)N1CCC(C(=O)NCCCN(C)Cc2ccccc2)CC1`: the inhibition is 20.7%.
In the case of `COC(=O)c1ccc(S(=O)(=O)c2ccc(C(=O)OC)s2)s1` it was 49.3%; in that of `Cc1[nH][nH]c(=O)c1N=Nc1ccccc1`, 25.4%.
In the case of `Cc1nc(C)c(-c2csc(NCCc3ccccc3)n2)s1` it was 39%; in that of `Cc1ccc(CNC(=O)COc2ccc(S(=O)(=O)NC(C)C)cc2)cc1`, 52.7% (active); in that of `Cc1cccc(NC(=O)N(Cc2cc3cc(C)cc(C)c3[nH]c2=O)CC2COCCO2)c1` (stereo not given), 85.5% (active).
As for `CCOC(=O)C1=C(C)NC(C)=C(C(=O)OCC)C1c1ccccn1`, the inhibition was 94.2% (active).
As for `COc1cccc(OCC(O)CN2CCN(CCO)CC2)c1` (stereo not given), the figure is -2.9%.
Consider `COc1cc(OC)c(NC(=O)c2ccc(Br)o2)cc1Cl`, for which the inhibition is 38.8%.
As for `COc1ccccc1NC(=O)CSc1nnc(Cn2nnc(-c3ccccc3)n2)n1-c1ccccc1`, the inhibition is 40.2%.
In the case of `Nc1ccc(Oc2ccc(Cl)cc2)cc1` it was 22.5%; in that of `COc1ccccc1N1CCN(C(=O)CN(Cc2ccc(Cl)cc2)S(C)(=O)=O)CC1`, 41.4%; in that of `NC(=O)C1CCN(C(=O)c2ccc(C(F)(F)F)cc2)CC1`, -4.8%.
In the case of `CN1CCc2c(sc3c2c(NCc2ccco2)nc2nnnn23)C1` it was 45.7%; in that of `CC(=O)c1ccc2c(c1)c1ccccc1n2CC(C)C`, 20.5%; in that of `Cc1nc(NC(=O)c2cccc(Cl)c2)sc1-c1csc(Nc2cccc(Cl)c2)n1`, -17.4%.
With `CCS(=O)(=O)Nc1ccc(C2=NN(S(=O)(=O)c3ccc(F)cc3)C(c3ccco3)C2)cc1` (stereo not given), the inhibition is 87.7% (active).
In the case of `Cn1c(CCN2CCCCCC2)nc2cc(NC(=O)Nc3ccccc3)ccc21` it was -0.2%.
In the case of `COCCNC(=O)c1ccccc1-c1nc(-c2ccccc2Cl)no1` it was 83.9% (active); in that of `Clc1ccc(Nc2nc(-c3cccs3)cs2)nc1`, 11.8%; in that of `CC(C)C(c1nnnn1CCc1ccccc1)N1CCN(C(=O)c2ccco2)CC1` (stereo not given), 27.7%.
For the compound `CCOC(=O)N1CCN(C(=O)CNC(=O)Cc2ccc(Cl)cc2)CC1`, the inhibition is 10.1%.
As for `Cc1nnc(NC(=O)Cn2c(=O)sc3ccccc32)s1`, the figure is 67.6% (active); as for `CC(Oc1ccc(Cl)cc1)C(=O)OCC(=O)Nc1ncc(Cl)cc1Cl` (stereo not given), -20.7%; as for `C=CCn1c(-c2ccc3[nH]c(C)c(C)c3c2)n[nH]c1=S`, 31.1%.
As for `O=C1CSC(=O)N1CCOCCN1C(=O)CSC1=O`, the figure is 7.2%.
In the case of `CCOC(=O)N1CCN(CC(=O)Nc2cc(C)nn2-c2nc3ccccc3s2)CC1` it was 25.8%; in that of `CCOC(=O)C1(S(=O)(=O)c2ccc(Cl)cc2)CCN(Cc2ccccc2)CC1`, 21.8%; in that of `Cc1ccccc1C(=O)N1CCC(C(=O)Nc2ccc(S(=O)(=O)N(C)C(C)C)cc2)CC1`, 61.2% (active).
On to `Cc1cc(C)nc(N2C(=O)CC(Cc3ccccc3)C2=O)n1` (stereo not given), for which the inhibition is -14%.
In the case of `C=C(C)COc1ccc(-c2n[nH]c(C)c2-c2ccccc2OC)c(O)c1` it was 54.9% (active).
As for `Cc1ccc(S(=O)(=O)NCC(=O)N(CC(=O)NC(C)(C)C)Cc2cccs2)cc1`, the figure is -0.5%; as for `CCOC(=O)c1nc(C)n(-c2ccc(Cl)cc2Cl)n1`, -0.6%; as for `COc1ccc(CCn2nnnc2C(c2ccccc2)N2CCN(C)CC2)cc1OC` (stereo not given), -6%.
As to `COc1ccccc1N(C(=O)Cn1nnc2ccccc21)C(C(=O)NCc1ccco1)c1ccc(C)o1` (stereo not given), the inhibition is 70.3% (active).
In the case of `CCCCc1c(O)nc2n(c1=O)CCS2` it was -21.9%; in that of `C=CCC(NCc1ccco1)c1ccc(OC)cc1` (stereo not given), -14.6%; in that of `Cc1cccc(NC(=O)COc2ccccc2C)n1`, 19.4%.
As for `c1ccc2cc(OCCN3CCCC3)ccc2c1`, the figure is 2.2%.
As for `Cc1ccc(CCN2CC(C(=O)O)CC2=O)cc1` (stereo not given), the figure is 53.7% (active).
Take `CCCS(=O)(=O)C(=C1Nc2ccccc2N1)S(=O)(=O)CCC`: the inhibition is 8.7%.
Take `COc1ccc(-c2csc(N3CCN(Cc4ccc5c(c4)OCO5)CC3)n2)cc1`: the inhibition was -14.4%.
For the compound `Cc1cc(C(=O)CSc2nc(N)cc(=O)[nH]2)c(C)n1CCc1ccc(Cl)cc1`, the inhibition is 11.4%.
With `Cc1cccc(C(=O)Nc2nnc(Cc3c[nH]c4ccccc34)s2)c1`, the inhibition is -4.3%.
Take `CCCn1c(C)cc(C(=O)COC(=O)c2c(C)nn(-c3ccccc3)c2C)c1C`: the inhibition is -31.1%.
In the case of `O=C(O)c1ccc(F)c(S(=O)(=O)Nc2ccccc2)c1` it was 17%; in that of `Cc1ccc(S(=O)(=O)Nc2nc(C)cc(-n3nc(C)cc3C)n2)cc1`, 29.1%; in that of `CCN(CC)S(=O)(=O)c1ccc2nc(CSc3nnnn3-c3ccc(O)cc3)[nH]c2c1`, 97.3% (active).
As for `CCCC(O)(c1ccc(OC)cc1)C(CN(C)C)c1ccccc1` (stereo not given), the figure is -8.2%; as for `COc1cc(-c2nn3c(-c4cccc(C)c4)nnc3s2)cc(OC)c1OC`, 74.1% (active).
In the case of `O=C(CCc1ccccc1)NCc1cccnc1` it was 15.7%; in that of `COc1ccc(S(=O)(=O)N2CCC(C(=O)N3CCOCC3)CC2)cc1OC`, 43.3%.
Turning to `O=S(=O)(c1ccc(Br)cc1)n1ccc2ccccc21`, the inhibition was -2.4%.
In the case of `Cc1nc(NC(=O)C23CCC(C)(C(=O)O2)C3(C)C)sc1C` (stereo not given) it was -3.9%; in that of `Cc1cc(NCc2ccco2)n2c(nc3ccccc32)c1C#N`, 20.4%; in that of `CCOC(=O)C1CCCN(C(=O)c2cncc(Br)c2)C1` (stereo not given), 33.3%.
In the case of `CCOc1ccc(C(C)C)cc1S(=O)(=O)n1nc(C)cc1C` it was 91.3% (active); in that of `COCCN1C(=O)c2oc3c(C)cc(C)cc3c(=O)c2C1c1cccc(O)c1` (stereo not given), 98.6% (active); in that of `CCC(=O)c1ccc(OCC(O)CN2C(=O)NC(C)(C)C2=O)cc1` (stereo not given), 0.4%.
As for `Cc1nc2ccccc2c2oc(C(=O)NCCCN3CCC(C)CC3)cc12`, the figure is 7.6%.
In the case of `N/C(=N\OC(=O)CCC1CCCCC1)c1ccccn1`, the inhibition was 0.9%.
Take `CCCc1nc2scc(-c3ccc(C)cc3)c2c(=O)n1N`: the inhibition was 27.6%.
In the case of `Cc1nnc(NC(=O)CCCOc2ccccc2)s1` it was -8.5%; in that of `Cc1cc(Cl)c(S(=O)(=O)NCCC(=O)O)cc1OCC(N)=O`, -23.5%; in that of `N#CCSc1nc2c(c(=O)n1Cc1ccccc1)C1(CCCC1)Cc1ccccc1-2`, 36.9%.
In the case of `OCCCN1c2ccccc2Nc2nnc(-c3ccccc3)cc21` it was 46.3%; in that of `O=C(CSc1nc(C2CC2)nc2ccccc12)Nc1ccc2c(c1)OCCO2`, 40.1%; in that of `Cc1cc2c(=O)n(C)c(SCC(=O)c3cc4ccccc4o3)nc2s1`, 95.9% (active).
As for `CC1=C(C)CC(C(=O)NNC(=O)c2ccccc2O)C(C(=O)O)C1` (stereo not given), the figure is 21.8%; as for `CCCCOC(=O)CNc1nnc(SCC(=O)OCC)[nH]c1=O`, 1%.
With `O=S(=O)(NCc1ccccn1)c1ccc(Br)s1`, the inhibition is -3.5%.
In the case of `Cc1ccc(/C=N/NC(=O)c2sccc2OCc2ccc(F)cc2)cc1` it was 17.4%; in that of `CCCC(NC(=O)c1ccccc1)c1nc2ccccc2n1Cc1ccc(C(=O)OC)o1` (stereo not given), 14.1%; in that of `CCC(=O)Nc1ccc(C(=O)Nc2cccc(OC)c2)cc1`, -13.5%.

(Values after PubChem BioAssay AID777 (Sanford-Burnham Center for Chemical Genomics, 2007).)
